# Reference: PubChem BioAssay (NCI)
# About 83,000 compounds went through this panel and 20% of them were active in at least one assay; those are over-represented in the sample as a whole.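 In brief: 96-well plates, 48 h treatment, single concentration, percent growth endpoint.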 Unmarked numbers belong to inactive results. The source made the active and inactive calls. The calls were made as follows: active = growth percent below 10; inactive = the rest.
# System: HOP-62 NSCLC
# Test: NCI-60 one-dose screen, 48 h (100 = growth as untreated, 0 = no growth, -100 = all killed)
# Settings: 10 µM unless noted
row,Compound,growth
1,COC(=O)C1=Nc2ccc(F)cc2/C1=C\c1sc(Nc2ccc(O)cc2)nc1O,64.3%
2,COc1ccc(OC)c(Nc2nnc(-c3ccc(Cl)cc3)o2)c1,46.7%
3,O=C(OC[C@@H]1CO1)c1cccc2c(=O)c3ccccc3[nH]c12,-26% (active)
4,CNC(=O)c1c(NC(=O)c2ccc(C(C)(C)C)cc2)sc2c(CN(C)C)c(O)ccc12,8.39% (active)
5,C=C1C(=O)O[C@H]2[C@H]1CC/C(COC(=O)c1cc3cc(F)ccc3[nH]1)=C\CC[C@@]1(C)O[C@@H]21,-50.8% (active)
6,COc1ccc2[nH]cc(-c3nc(-c4cn(C)c5ccncc45)cs3)c2c1,95.4%
7,Brc1ccc(-c2cnc3nonc3n2)cc1,105%
8,CC(C)CN1CC(C(=O)Nc2ccc3c(c2)-c2ccccc2C3)CC1=O (stereo not given),50.7% [50 µM]
9,COc1cc2ncnc(Nc3ccc(F)c(Cl)c3)c2cc1OCC(=O)N1CCN(c2ccc(F)cc2)CC1,95.2%
10,COc1ccc(-c2cn(-c3ccc(Cl)cc3)c(SCC(=O)c3ccc([N+](=O)[O-])cc3)n2)cc1,50.4%
11,CCN(CC)S(=O)(=O)c1ccc(S(=O)(=O)N2CCC[C@@H](C(=O)N3CCN(C(=O)OC(C)(C)C)CC3)C2)cc1,66.1%
12,O=C(c1ccc(Cl)cc1Cl)N1c2ccccc2Sc2ccccc21,64.7%
13,COc1ccc(C2C3=C(COC3=O)N(CCO)c3cc4c(cc32)OCCO4)cc1OC (stereo not given),46.3%
14,N#C/C(=C\c1ccc(-c2ccc(Cl)cc2)o1)c1ccc(Cl)cc1,46.8%
15,COc1ccc(C2CC(c3ccc(Nc4nc(Nc5ccc(F)cc5)nc(Nc5ccc(F)cc5)n4)cc3)=NN2C(C)=O)cc1 (stereo not given),96.7%
16,CCN(CC)CCOc1nc2c3ccc(Cl)cc3nn2c2ccccc12,42.3%
17,COc1cc2c(cc1O)[C@@]1(C)[C@H](c3ccccc3Br)OC(=O)N1CC2,97.3%
18,CC(C)(C)c1cc(C=Nc2cccc(C(F)(F)F)c2)c(O)c(C(C)(C)C)c1,95.7%
19,CCCCCCNc1nc(NCCCCCC)c2[nH]c(NCCCCCC)nc2n1,75.7%
20,COc1ccc(C2C(C#N)=C(N)Oc3c2sc2c(Br)cccc32)cc1 (stereo not given),23.7%

row,Compound,growth
1,CC(/C=C1\SC(=S)N(CC(=O)NC(Cc2c[nH]c3ccccc23)C(=O)O)C1=O)=C\c1ccccc1 (stereo not given),96.3%
2,CCOC(=O)c1c(NC(=O)c2ccc(OC)cc2)sc2c(CN(C)C)c(O)ccc12,85%
3,O=C(CCCCl)NNc1nccc(Nc2ccc(S(=O)(=O)Nc3ccncc3)cc2)n1,94.6%
4,Nc1ncnc2c1c(-c1ccc(Oc3ccccc3)cc1)nn2CC1SSCC1O (stereo not given),56.9%
5,COc1ccc(NC(=O)c2sc3nc(C)c(C(O)c4ccccc4)cc3c2N)cc1 (stereo not given),28.2%
6,COc1cccc(C(=O)OCC(O)C(=O)NC23CC4CC(CC(C4)C2)C3)c1 (stereo not given),104%
7,O=C(CBr)CN1C(=O)c2ccccc2C1=O,97.9%
8,O=C(NCc1ccccc1O)c1cccc2ccccc12,86.5%
9,CCn1cc(C(=O)NN=C2CCCCCC2)c(=O)c2ccc(C)nc21,94.8%
10,Nc1c(C(=O)Nc2ccccn2)sc2nc3c(cc12)C(O)CCC3 (stereo not given),26.3%
11,COc1ccc(NC(=O)c2ccc(C(=O)Nc3ccc(OC)cc3OC)cc2)c(OC)c1,33.6%
12,O=C(Nc1ncc(Cc2ccccc2Cl)s1)c1cccs1,66.6%
13,COc1ccc2nc3ccccc3c(NCc3ccccc3)c2c1,33.6%
14,Fc1ccc(COc2ccc(Nc3ncnc4sc5c(c34)CCCC5)cc2)cc1,97.2%
15,COc1ccc(C2=Nc3c/c(=C\c4c(O)[nH]c5cc(Cl)ccc45)ccc3=N2)cc1,77.3%
16,N#Cc1c(N2CCOCC2)nc(=S)[nH]c1-c1ccccc1,51.3%
17,O=C1CCC(C(=O)NN(c2ccccc2)c2ccccc2)N1 (stereo not given),101%
18,C/C(C=O)=C\c1ccc2c(c1)OCO2,108%
19,COc1cc2c(/C=C3\C(=O)Nc4ccccc43)c(C(=O)O)[nH]c2cc1C,92%
20,C/C(=N\Nc1nc(C)cs1)c1cc2ccccc2o1,63.6%

# System: NCI-H460 lung
# Test: as above
# Settings: 10 µM unless noted
row,Compound,growth
1,COC(=O)C1=Nc2ccc(F)cc2/C1=C\c1sc(Nc2ccc(O)cc2)nc1O,102%
2,COc1ccc(OC)c(Nc2nnc(-c3ccc(Cl)cc3)o2)c1,18.8%
3,O=C(OC[C@@H]1CO1)c1cccc2c(=O)c3ccccc3[nH]c12,-21.8% (active)
4,CNC(=O)c1c(NC(=O)c2ccc(C(C)(C)C)cc2)sc2c(CN(C)C)c(O)ccc12,-72.5% (active)
5,C=C1C(=O)O[C@H]2[C@H]1CC/C(COC(=O)c1cc3cc(F)ccc3[nH]1)=C\CC[C@@]1(C)O[C@@H]21,-59.2% (active)
6,COc1ccc2[nH]cc(-c3nc(-c4cn(C)c5ccncc45)cs3)c2c1,-51% (active)
7,Brc1ccc(-c2cnc3nonc3n2)cc1,96.7%
8,CC(C)CN1CC(C(=O)Nc2ccc3c(c2)-c2ccccc2C3)CC1=O (stereo not given),81.8% [50 µM]
9,COc1cc2ncnc(Nc3ccc(F)c(Cl)c3)c2cc1OCC(=O)N1CCN(c2ccc(F)cc2)CC1,101%
10,COc1ccc(-c2cn(-c3ccc(Cl)cc3)c(SCC(=O)c3ccc([N+](=O)[O-])cc3)n2)cc1,91.5%
11,CCN(CC)S(=O)(=O)c1ccc(S(=O)(=O)N2CCC[C@@H](C(=O)N3CCN(C(=O)OC(C)(C)C)CC3)C2)cc1,73.4%
12,O=C(c1ccc(Cl)cc1Cl)N1c2ccccc2Sc2ccccc21,18.3%
13,COc1ccc(C2C3=C(COC3=O)N(CCO)c3cc4c(cc32)OCCO4)cc1OC (stereo not given),10.4%
14,N#C/C(=C\c1ccc(-c2ccc(Cl)cc2)o1)c1ccc(Cl)cc1,10.3%
15,COc1ccc(C2CC(c3ccc(Nc4nc(Nc5ccc(F)cc5)nc(Nc5ccc(F)cc5)n4)cc3)=NN2C(C)=O)cc1 (stereo not given),101%
16,CCN(CC)CCOc1nc2c3ccc(Cl)cc3nn2c2ccccc12,11.4%
17,COc1cc2c(cc1O)[C@@]1(C)[C@H](c3ccccc3Br)OC(=O)N1CC2,96.5%
18,CC(C)(C)c1cc(C=Nc2cccc(C(F)(F)F)c2)c(O)c(C(C)(C)C)c1,107%
19,CCCCCCNc1nc(NCCCCCC)c2[nH]c(NCCCCCC)nc2n1,48.1%
20,COc1ccc(C2C(C#N)=C(N)Oc3c2sc2c(Br)cccc32)cc1 (stereo not given),12.9%

row,Compound,growth
1,CC(/C=C1\SC(=S)N(CC(=O)NC(Cc2c[nH]c3ccccc23)C(=O)O)C1=O)=C\c1ccccc1 (stereo not given),103%
2,CCOC(=O)c1c(NC(=O)c2ccc(OC)cc2)sc2c(CN(C)C)c(O)ccc12,60%
3,O=C(CCCCl)NNc1nccc(Nc2ccc(S(=O)(=O)Nc3ccncc3)cc2)n1,109%
4,Nc1ncnc2c1c(-c1ccc(Oc3ccccc3)cc1)nn2CC1SSCC1O (stereo not given),28%
5,COc1ccc(NC(=O)c2sc3nc(C)c(C(O)c4ccccc4)cc3c2N)cc1 (stereo not given),10.1%
6,COc1cccc(C(=O)OCC(O)C(=O)NC23CC4CC(CC(C4)C2)C3)c1 (stereo not given),101%
7,O=C(CBr)CN1C(=O)c2ccccc2C1=O,108%
8,O=C(NCc1ccccc1O)c1cccc2ccccc12,70.3%
9,CCn1cc(C(=O)NN=C2CCCCCC2)c(=O)c2ccc(C)nc21,92.4%
10,Nc1c(C(=O)Nc2ccccn2)sc2nc3c(cc12)C(O)CCC3 (stereo not given),13.7%
11,COc1ccc(NC(=O)c2ccc(C(=O)Nc3ccc(OC)cc3OC)cc2)c(OC)c1,95.9%
12,O=C(Nc1ncc(Cc2ccccc2Cl)s1)c1cccs1,57.7%
13,COc1ccc2nc3ccccc3c(NCc3ccccc3)c2c1,6.31% (active)
14,Fc1ccc(COc2ccc(Nc3ncnc4sc5c(c34)CCCC5)cc2)cc1,97.3%
15,COc1ccc(C2=Nc3c/c(=C\c4c(O)[nH]c5cc(Cl)ccc45)ccc3=N2)cc1,93.6%
16,N#Cc1c(N2CCOCC2)nc(=S)[nH]c1-c1ccccc1,68.9%
17,O=C1CCC(C(=O)NN(c2ccccc2)c2ccccc2)N1 (stereo not given),101%
18,C/C(C=O)=C\c1ccc2c(c1)OCO2,118%
19,COc1cc2c(/C=C3\C(=O)Nc4ccccc43)c(C(=O)O)[nH]c2cc1C,105%
20,C/C(=N\Nc1nc(C)cs1)c1cc2ccccc2o1,95.6%
